Most compounds without a hit are left out; they make up all but 3.5% or so of the library.
LmPK inh: qHTS Assay for Inhibitors of Leishmania Mexicana Pyruvate Kinase (LmPK); Potency, µM (highest dose often 57.5 µM), without a hit: at the top dose activity change, negative = inhibition, actives largely listed as inhibitors; hit rate 0.37% among 290,000; purified LmPK, Kinase-Glo ATP luminescence, 1 h; also: % is scaled to controls: 0 for no effect and ±100 for the full control effect
Target sequence (Q27686 whole entry, looked up): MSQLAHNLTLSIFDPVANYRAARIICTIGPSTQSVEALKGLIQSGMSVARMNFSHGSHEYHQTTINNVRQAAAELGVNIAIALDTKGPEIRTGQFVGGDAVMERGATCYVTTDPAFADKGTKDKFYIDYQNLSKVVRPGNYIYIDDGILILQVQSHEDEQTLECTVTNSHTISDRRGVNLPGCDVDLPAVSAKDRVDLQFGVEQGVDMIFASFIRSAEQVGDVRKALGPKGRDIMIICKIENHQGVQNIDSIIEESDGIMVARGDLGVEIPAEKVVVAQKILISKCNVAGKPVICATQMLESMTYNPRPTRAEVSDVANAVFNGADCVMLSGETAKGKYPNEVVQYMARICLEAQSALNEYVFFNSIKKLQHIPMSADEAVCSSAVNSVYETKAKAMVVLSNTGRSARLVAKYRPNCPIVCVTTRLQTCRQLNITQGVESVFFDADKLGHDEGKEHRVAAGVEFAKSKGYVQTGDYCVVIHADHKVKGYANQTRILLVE
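Purified LmPK (0.1 nM) converted ADP (0.1 mM) to ATP with PEP (0.5 mM) in imidazole buffer pH 7.2 with KCl and MgCl2, 1 h at room temperature. ATP was read by Kinase-Glo luminescence; data normalized to uninhibited and no-enzyme controls.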
Sm TGR inh: qHTS Assay for the Inhibitors of Schistosoma Mansoni Peroxiredoxins; Schistosoma mansoni thioredoxin glutathione reductase (TGR), Q962Y6; purified TGR, DTNB reduction, TNB absorbance 405 nm; Potency, µM (doses to about 114 µM), inactives show at the top dose activity change, negative = inhibition, most hits filed as inhibitors; hit rate 3% among 360,000; AID 485364, 2010; also: % is scaled to controls: 0 for no effect and ±100 for the full control effect; nearly all actives have a fitted effect of over 60% in size
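TGR 20 nM + NADPH 100 uM (dispensed conc.), cpd preinc 15 min RT; start with NADPH (500 uM addition) then DTNB (15 mM addition). Kinetic TNB absorbance, 405 nm filter. Four-parameter Hill fit across titration.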
NS1 inh: qHTS Assay for Inhibitors of Influenza NS1 Protein Function. hit rate 0.4% among 270,000. AID 2326, 2010. Potency, µM (titrated, usually from 46.1 µM), for the others: at the top dose activity, positive = more growth; calls by dose curve; also: actives are rising curves; nearly all actives have a fitted effect of over 50% in size
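S. cerevisiae expressing influenza A NS1, grown in glucose, washed, then diluted 1:100 into pH 6.0 -URA galactose medium with 23 nl compound. Growth recovery read as OD600; NS1-free strain serves as control.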
Giardia FBPA inh: qHTS Assay for Inhibitors of Fructose-1,6-bisphosphate Aldolase from Giardia Lamblia; A8B2U2; purified Giardia FBPA; Potency, µM (series often up to 59.6 µM), for inactives: top-dose activity, negative = inhibition, hits mostly inhibitors; hit rate 0.71% among 290,000; AID 2451, 2010; also: % is scaled to controls: 0 for no effect and ±100 for the full control effect; nearly all actives have a fitted effect of over 55% in size
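Giardia FBPA (40 nM reagent) was preincubated 10 min at RT with compound (up to 57.5 uM final), then substrate plus GAPDH/TPI/NAD/arsenate coupling system with diaphorase/resazurin was added; resorufin fluorescence (525/598 nm) was read after 20 min.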
RE007 growth inh: qHTS Assay for Inhibitors of the HIV-1 protein Vpr. S. pombe RE007 Vpr strain, BacTiter-Glo ATP luminescence, 24 h. hit rate 0.21% among 360,000. Potency, µM (highest dose often 92.2 µM), inactives show at the highest dose activity change, negative = less growth, usual class: inhibitors; active = well fitted falling curve with a large enough effect; inconclusive = small, poorly fitted or top-dose-only effect; inactive = no such curve, though single readings can be large or run the other way; also: % is scaled to controls: 0 for no effect and ±100 for the full control effect; nearly all actives have a fitted effect of over 50% in size
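Fission yeast RE007 carrying one integrated HIV-1 vpr copy, seeded at OD 0.01 in PMG+AL medium with 23 nL pinned compound. Grown 24 h at 30 degrees; viability read by BacTiter-Glo luminescence after 5 min.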
TbPYK inhibitor: qHTS of Trypanosoma Brucei Inhibitors; pyruvate kinase (Trypanosoma brucei), Q57TT1; TbPYK enzyme, Kinase-Glo Plus ATP luminescence, 45 min; Potency, µM (top dose mostly 76.8 µM), without a hit: top-dose activity, negative = inhibition, most hits filed as inhibitors; hit rate 0.12% among 410,000; also: % is scaled to controls: 0 for no effect and ±100 for the full control effect; nearly all actives have a fitted effect of over 50% in size
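Activity of T. brucei pyruvate kinase was followed by Kinase-Glo Plus luminescence after the enzyme reacted 45 min at room temperature with 130 uM ADP (final) and substrate. Test compounds were added before ADP at multiple concentrations.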
* hit, by the source's call; ? = inconclusive; . = no result shown; [ ] = dose if it differs, or a comment. Unless noted, calls follow the shape of the dose curve; as a rule, active = well fitted curve in the direction sought with a large enough effect; inconclusive = small, poorly fitted or top-dose-only effect, or another doubt; inactive = no such curve, though single readings can be large; an effect the other way counts as inactive or inconclusive. Potency is read from the fitted curve at half-maximal effect.

SMILES | LmPK inh | Sm TGR inh | NS1 inh | Giardia FBPA inh | RE007 growth inh | TbPYK inhibitor
O=C(CCl)N(C1CCCC1)C1CCS(=O)(=O)C1 (stereo not drawn) | -2% | 16µM* | -1% | -6% | -18% | 0%
O=C(C1=C(O)C(=O)N(Cc2ccco2)C1c1cccc(O)c1)c1ccco1 (stereo not drawn) | 3% | ? | -3% | -19% | -8% | 0%
C/C(CC(=O)Nc1ccc(Cl)cc1Cl)=N\NC(N)=S | 0% | 22% | ? | 13% | 4% | -9%
O=S(=O)(CCOc1ccccc1)c1nc2ccccc2[nH]1 | 0% | 13µM* | 2% | 25% | 0% | 6%
N#Cc1cc([N+](=O)[O-])c(-n2nnc3ccccc32)c([N+](=O)[O-])c1 | 11% | 14µM* | 4% | 1% | -14% | 2%
COc1ccc(NC(=O)CSc2sc3c(O)cc(=O)[nH]c3c2C#N)c(OC)c1 | -3% | -14% | 28% | -17% | -5% | -16%
CCNC(=O)NCCCOc1cccc(CN2CCCCC2)c1 | . | . | . | . | . | -4%
COc1cc2[nH]c(Cl)c([N+](=O)[O-])c2cc1OC | 2% | 2µM* | 8% | 5µM* | 5% | ?
O=C(Nc1ccc(/C=C/c2ccc(NC(=O)c3cc(S(=O)(=O)O)c4cccnc4c3O)cc2S(=O)(=O)O)c(S(=O)(=O)O)c1)c1cc(S(=O)(=O)O)c2cccnc2c1O | . | . | . | . | . | 10%
CCC(c1nnnn1Cc1ccco1)N1CCC(C(N)=O)CC1 (stereo not drawn) | 4% | 0% | -1% | 6% | 4% | 6%
C=CCc1cccc(/C=N/c2ncccc2O)c1O | -3% | 28µM* | 9% | ? | -6% | -20%
O=C(CCN1CCc2ccccc2C(c2ccccc2)C1)c1ccc2c(c1)OCCO2 (stereo not drawn) | -1% | 0.56µM* | -49% | -15% | 5.6µM* | ?
COC(=O)COc1cc(Br)c(/C=C2/SC(=O)N(CC(=O)N3CCCC3)C2=O)cc1OC | -2% | 5% | 8% | . | 5% | 1%
Cc1ccc(/C=C/C(=O)NCc2ccco2)o1 | 3% | 13µM* | 10% | -6% | . | .
Cc1ccc(Sc2ncccc2C(=O)O)c(C)c1 | 2% | -9% | -5% | 4% | . | 1%
CCCNC(=O)c1c(N)n(Cc2ccco2)c2nc3ccccc3nc12 | 1% | -7% | 22% | -1% | -18% | -4%
COc1ccc(NS(=O)(=O)c2ccc3oc(=O)c4[nH]c(=O)c(=O)n(C)c4c3c2)cc1 | 6% | 50µM* | -5% | 9% | 4% | 2%
Oc1c(C(c2ccc(Cl)cc2)N2CCC3(CC2)OCCO3)sc2nc(-c3ccco3)nn12 (stereo not drawn) | . | 4% | . | . | . | 0%
CCCN(CCC)CCCNC(=S)Nc1ccc2nc(N3CCCC3)cc(C)c2c1 | -2% | 45µM* | . | ? | 0% | -2%
COC(=O)c1ccc(Cl)cc1NC(=O)N(Cc1ccc(OC)cc1)C1CCN(C(C)=O)CC1 | . | 1% | . | . | . | -2%
Cc1cccc(C(=O)Oc2csc(=S)n2C(=O)c2cccc(C)c2)c1 | -21% | -21% | 11% | 11% | -16% | 28µM*
Nc1ccc(Br)c2c1C(=O)c1ccccc1C2=O | -4% | 13µM* | -94% | -15% | -14% | 3%
CCOC(=O)CNS(=O)(=O)c1c(C)noc1C | -2% | 25µM* | -6% | -1% | -18% | -2%
CCCCS(=O)(=O)Nc1ccc(C)cn1 | -1% | -17% | -1% | 7.9µM* | -6% | -30%
Cc1ccc(CNC(=O)CSCc2nc(-c3cccc(C)c3)oc2C)cc1 | . | ? | . | . | . | -3%

High-throughput results deposited in PubChem BioAssay by National Center for Advancing Translational Sciences (NCATS).
